Shown are actives, neighbours in structure and some others; about 2.8% of the full set was active somewhere.
Pol eta inh-1 = qHTS for Inhibitors of Polymerase Eta | DNA polymerase eta (Homo sapiens), Q9Y253 | recombinant Pol eta, fluorescent DNA replication assay | Potency, µM (doses to about 114 µM), for inactives: at the top dose activity change, negative = inhibition, hits mostly inhibitors | 390,000 compounds, 1.2% hits | AID 588591, 2011; further: potency means the concentration at half of the fitted maximal effect; on the % scale 0 is the no-effect control and ±100 the full control effect
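Pol eta at 10 nM preincubated with compounds 15 min at room temperature; reaction started with fluorescent substrate (50 nM final) and read kinetically at 0 and 10 min.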
Pol kappa inh-1 = qHTS for Inhibitors of Polymerase Kappa. DNA polymerase kappa (Homo sapiens), Q9UBT6. purified Pol kappa, fluorescent DNA synthesis assay, 10 min. Potency, µM (series often up to 107 µM), for the others: at the top dose activity, negative = inhibition, most hits filed as inhibitors. 400,000 compounds, 0.53% hits. AID 588579, 2011; further: potency means the concentration at half of the fitted maximal effect; on the % scale 0 is the no-effect control and ±100 the full control effect
Target sequence (Q9UBT6 whole entry, looked up): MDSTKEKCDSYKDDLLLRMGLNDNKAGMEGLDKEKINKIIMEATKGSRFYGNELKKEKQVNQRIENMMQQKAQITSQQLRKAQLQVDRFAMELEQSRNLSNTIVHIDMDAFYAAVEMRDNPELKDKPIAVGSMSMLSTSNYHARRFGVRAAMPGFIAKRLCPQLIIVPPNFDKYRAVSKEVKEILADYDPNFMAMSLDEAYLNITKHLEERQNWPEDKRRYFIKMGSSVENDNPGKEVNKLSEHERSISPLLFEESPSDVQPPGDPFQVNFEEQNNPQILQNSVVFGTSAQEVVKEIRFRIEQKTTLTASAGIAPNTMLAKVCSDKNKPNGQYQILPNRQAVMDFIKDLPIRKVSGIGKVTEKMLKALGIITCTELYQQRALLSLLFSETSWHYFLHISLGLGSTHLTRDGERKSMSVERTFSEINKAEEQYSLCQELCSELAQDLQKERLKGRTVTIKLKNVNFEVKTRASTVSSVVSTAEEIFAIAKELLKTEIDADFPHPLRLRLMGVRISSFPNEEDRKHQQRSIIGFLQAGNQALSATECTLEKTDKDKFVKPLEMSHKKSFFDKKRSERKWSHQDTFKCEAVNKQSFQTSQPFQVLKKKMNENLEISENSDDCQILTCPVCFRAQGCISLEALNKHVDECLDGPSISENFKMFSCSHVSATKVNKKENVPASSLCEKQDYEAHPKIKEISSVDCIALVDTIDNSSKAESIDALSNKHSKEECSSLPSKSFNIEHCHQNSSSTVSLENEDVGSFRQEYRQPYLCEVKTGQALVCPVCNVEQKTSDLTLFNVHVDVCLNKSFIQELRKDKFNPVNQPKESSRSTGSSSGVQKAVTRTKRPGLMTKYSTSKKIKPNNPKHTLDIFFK
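Enzyme at 10 nM met test compounds for 15 min at room temperature. Substrate addition (50 nM final) began the reaction, which was monitored by fluorescence at 0 and 10 min.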
PI5P4Ka inh = qHTS for Inhibitors of phosphatidylinositol 5-phosphate 4-kinase (PI5P4K); Phosphatidylinositol 5-phosphate 4-kinase type-2 alpha (Homo sapiens), P48426; PI5P4Kalpha enzyme, ADP-Glo luminescence, 60 min; stronger effect = lower value; AID 652105, 2013; max response, %; 330,000 compounds, 1.2% hits; active means max response of -50% or lower; inconclusive means between -30% and -50%; inactive means -30% or higher; further: value at the top dose of about 77 µM; on the % scale 0 is the no-effect control and ±100 the full control effect
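Compounds were pin-transferred onto PI5P4Kalpha and substrate in HEPES pH 7.4 buffer with EGTA, CHAPS and 5% DMSO. ATP (5 microM final) started the reaction, which ran 60 minutes at room temperature before ADP-Glo detection.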
POLI inh = qHTS for Inhibitors of Polymerase Iota | DNA polymerase iota (Homo sapiens), Q9UNA4 | Pol iota fluorescent replication assay, 10 min | Potency, µM (top dose mostly 115 µM), without a hit: at the highest dose activity, negative = inhibition, usual class: inhibitors | 390,000 compounds, 1% hits; further: potency means the concentration at half of the fitted maximal effect
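Fluorescent replication assay read twice, at 0 min and 10 min after adding 50 nM (final) substrate. Enzyme (10 nM) and compounds were first incubated 15 min at room temperature; enzyme-free buffer wells were negative controls.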
WRN inhibitor = qHTS for Inhibitors of WRN Helicase. Bifunctional 3'-5' exonuclease/ATP-dependent helicase WRN (Homo sapiens), Q14191. WRN helicase unwinding, fluorescent forked duplex, kinetic. Potency, µM (series often up to 114 µM), for the others: top-dose activity change, negative = inhibition, most hits filed as inhibitors. 360,000 compounds, 0.46% hits; further: potency means the concentration at half of the fitted maximal effect; on the % scale 0 is the no-effect control and ±100 the full control effect; nearly all actives have a fitted effect of over 55% in size
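WRN at 20 nM final was preincubated with compound for 15 min at room temperature; reaction started with 100 nM forked duplex oligonucleotide carrying fluorophore and quencher plus 2 mM ATP (final). Unwinding followed kinetically by red fluorescence (ex 525/em 598 nm).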
POLB inh = qHTS Assay for Inhibitors of DNA Polymerase Beta. Pol beta primer extension/strand displacement, fluorescence kinetic. Potency, µM (top dose mostly 114 µM), for the others: top-dose activity change, negative = inhibition, usual class: inhibitors. 340,000 compounds, 1.3% hits. AID 485314, 2010; further: potency means the concentration at half of the fitted maximal effect; on the % scale 0 is the no-effect control and ±100 the full control effect
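Values derive from four-parameter Hill fits of normalized kinetic data: reads at 0 and 10 min following addition of 50 nM substrate to 10 nM Pol beta preincubated 15 min with compound.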
PGK validate = qHTS for inhibitors of Phosphogylcerate Kinase: Hit Validation Screen. shares compounds with Pol kappa inh-1. TbPGK coupled GAPDH assay, Kinase-Glo luminescence. Potency, µM (top dose mostly 57.5 µM), inactives show top-dose activity change, negative = inhibition, hits mostly inhibitors. 500 compounds, 79% hits. AID 686980, 2013; further: potency means the concentration at half of the fitted maximal effect; on the % scale 0 is the no-effect control and ±100 the full control effect; nearly all actives have a fitted effect of over 65% in size
Pol iota confirm = qHTS for Inhibitors of Polymerase Iota: Confirmatory Assay for Cherry-picked Compounds; shares compounds with Pol kappa inh-1; Pol iota primer extension, TAMRA/BHQ fluorescence; Potency, µM, hits mostly inhibitors; 1,500 compounds, 77% hits; further: potency means the concentration at half of the fitted maximal effect
Pol kappa inh-2 = qHTS for Inhibitors of Polymerase Kappa: Confirmatory Assay for Cherry-picked Compounds; shares compounds with Pol eta inh-1; purified Pol-kappa, fluorescent strand-displacement substrate; Potency, µM, hits mostly inhibitors; 920 compounds, 76% hits; further: potency means the concentration at half of the fitted maximal effect
Pol eta inh-2 = qHTS for Inhibitors of Polymerase Eta: Confirmatory Assay for Cherry-picked Compounds | shares compounds with Pol eta inh-1 | Pol eta primer extension, TAMRA/BHQ fluorescence, 10 min | Potency, µM, actives largely listed as inhibitors | 2,600 compounds, 64% hits | AID 720502, 2013; further: potency means the concentration at half of the fitted maximal effect
* = called active by the depositor; i = inactive; ? = inconclusive; . = no result shown; [ ] = another dose, or the depositor's remark. Unless noted, the call rests on the fitted dose curve; in most records, active means well fitted curve in the direction sought with a large enough effect; inconclusive means small, poorly fitted or top-dose-only effect, or another doubt; inactive means no such curve, though single readings can be large; an effect the other way counts as inactive or inconclusive.

SMILES | Pol eta inh-1 | Pol kappa inh-1 | PI5P4Ka inh | POLI inh | WRN inhibitor | POLB inh | Pol iota confirm | Pol eta inh-2 | others
COc1ccc(-n2nnnc2SCC(=O)NNC(=O)c2ccc([N+](=O)[O-])cc2)cc1 | -10% | -20% | 3 | ? | -2% | 3%[57.1 µM] | . | .
O=C(O)c1cccc(N2C(=O)/C(=C/c3ccc(SCc4ccc(Cl)cc4)o3)SC2=S)c1 | 7.9µM* | 79µM* | -73* | ? | 18µM* | 3.2µM* | 34* | 19* | PGK validate=33µM*;Pol kappa inh-2=3.4*
Cc1ccc(S(=O)(=O)OCC(=O)Nc2ccc(C(=O)O)c(O)c2)cc1 | 3.2µM* | 25µM* | -22 | 20µM* | ? | . | 19* | 19* | Pol kappa inh-2=3.4*
N#C/C(=C\c1cc(O)c(O)c(O)c1)C(N)=O | 4% | -1% | -76* | ? | -30% | ? | 19* | 67*
CCOc1cc(/C=C(/C#N)c2ccc(F)cc2)ccc1OCc1ccc(C(=O)O)o1 | ? | -17% | 0 | -3% | -18% | -12% | . | .
O=C(O)CNc1ccccc1C(=O)O | 20µM* | -66% | 8 | ? | -4%[11.6 µM] | -80% | . | 60*
Cc1c(C(=O)N2CCCC2)oc2c1-c1nn(CC(=O)NC(C)c3ccccc3)cc1CC2 (stereo not given) | -13% | -3% | . | 40% | . | 10% | . | .
CC(/C=C1\SC(=S)N(c2ccc(C(=O)O)cc2)C1=O)=C\c1ccccc1 | 22µM* | -37% | -57* | 20µM* | ? | -24% | 38* | 43*
O=C(CCN1C(=O)/C(=C\c2ccccc2)SC1=S)NCCCN1CCOCC1 | 7% | -7% | 0 | 5% | 2% | 21% | . | .
Cc1cc(C)c(Cn2c(=O)n(CCCCC(=O)NCc3ccccc3Cl)c(=O)c3ccccc32)c(C)c1 | -5% | -12% | . | 5% | . | 2% | . | .
CCC(=O)Nc1ccc2nc3c(=O)[nH]c(=S)[nH]c3nc2c1 | 18µM* | 45µM* | -66* | ? | ? | 40µM* | 27* | 30* | Pol kappa inh-2=17*
O=C(COC(=O)c1ccc([N+](=O)[O-])s1)NC(c1ccccc1)c1ccccc1 | -17% | -18% | 0 | 91% | -4% | ? | . | .
CC(C)(C)n1ncc2c(=O)n(Cc3ccc(F)cc3Cl)cnc21 | . | 9% | . | 4% | . | . | . | .
Cc1nc2cc(NC(=O)N3CCN(c4ccccn4)CC3)ccc2o1 | -3% | 8% | . | -15% | 2% | 17% | . | .
O=S(=O)(O)c1cc(Cl)cc(N=Nc2ccc(O)cc2O)c1O | 13µM* | -170% | -98* | i | 50µM* | . | 12* | 43* | Pol kappa inh-2=6.7*
OC(CN1C=CCc2ccccc21)c1ccc(Cl)cc1Cl (stereo not given) | . | 4% | . | -13% | . | . | . | .
N#Cc1ccc(OCC(=O)Nc2cccc(S(=O)(=O)NC3=NCCCCC3)c2)cc1 | ? | -35% | ? | 79µM* | -27% | . | 67* | ?
N#CC1=C(N)SC(N)=C(C#N)C1c1ccc(C(F)(F)F)cc1 | . | . | . | . | . | -1% | . | .
Cc1ccc(C)c(NC(=O)CN2C(=O)C3(SCC(=O)N3c3ccc(C)c(C)c3)c3ccccc32)c1 (stereo not given) | -12% | -5% | . | -8% | . | 3% | . | .
COc1cc(/C=N\NC(=O)c2ccc(=O)[nH]n2)cc(OC)c1OC | ? | 50µM* | 1 | 16µM* | -1% | 13µM* | 30* | 48*
Cc1cc(NS(=O)(=O)c2ccc(NC(=O)/C=C/c3ccco3)cc2)nc(C)n1 | 28µM* | 79µM* | -10 | ? | ? | 0% | . | 34*
COc1ccccc1NC(=O)Cn1c(O)c(N=NC(=O)c2ccccc2O)c2ccccc21 | 50µM* | ? | -1 | ? | -10%[11.6 µM] | ? | ? | . | Pol kappa inh-2=?
N#C/C(=C\c1ccc([N+](=O)[O-])o1)C(=O)Nc1ccc(F)cc1 | 22µM* | 79µM* | -84* | ? | ? | 40µM* | ? | 48*
O=C1C=CC(=O)c2c(O)c(N3CCN(CCO)CC3)c(Cl)c(O)c21 | 1.8µM* | 22µM* | ? | 5.6µM* | 32µM* | . | 3.4* | 17* | Pol kappa inh-2=17*
CCOc1ccc2nc(N3CCCC(C(=O)Nc4ccc(OC)c(Cl)c4)C3)sc2c1 (stereo not given) | -13% | 11% | . | 27% | . | 26% | . | .
Cc1cccc(-c2nc(CN3CCCC(C(=O)NCc4ccc(Cl)cc4)C3)c(C)o2)c1 (stereo not given) | -18% | -12% | . | -21% | . | 21% | . | .
C/C(=N\NC(=O)c1ccccc1O)c1cccc(NC(=O)c2ccccc2)c1 | -1% | 6% | -11 | -3% | -12% | 3% | . | .
CCN(c1ccccc1)S(=O)(=O)c1cc(C(=O)O)ccc1C | 13µM* | -30% | ? | ? | -31%[11.6 µM] | 13µM* | 7.5* | 9.5* | Pol kappa inh-2=5.3*
Cc1ccc(S(=O)(=O)N2CCCCC2)cc1C(=O)Nc1ccc(S(=O)(=O)Nc2ncccn2)cc1 | 14µM* | 79µM* | ? | 40µM* | ? | ? | 42* | 30*
O=C(O)Cc1c[nH]c2cccc(O)c12 | 8.9µM* | 22µM* | ? | ? | ? | 18µM* | 19* | 7.6*

Screens: PubChem BioAssay, National Center for Advancing Translational Sciences (NCATS)
